Screening data as filed in PubChem.
Sampled rows, rich in hits. Any-hit rate of the full collection: about 4.8%.
hcDAF12 agonist: H. contortus DAF-12 nuclear receptor activators, primary screen, cell-based, luminescence, HEK293, lit1-tk-luc reporter; HEK293 hcDAF-12 lit1-tk-luc reporter; 0% DMSO, 100% Δ7-dafachronic acid; activation, % at 6.8 µM; 1.4% of 370,000 active; AID 652067, 2013;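 active means activation above the mean of all tested compounds plus 3 SD, cut at about 5.5% in these data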
DAX1 inh-1: DAX1 (NR0B1) inhibitors on StAR promoter, primary screen, cell-based, luminescence, SF-1 (NR5A1), full-length DAX-1; HEK293T StAR-luciferase reporter, SF-1/DAX-1 repression relief; 1.1% of 370,000 active; inhibition, % at 6.8 µM; AID 652010, 2013;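 active means inhibition above the mean over all tested compounds plus 3 SD, cut at about 3.6% in these data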;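 further: higher inhibition means more luminescence from relief of DAX-1 repression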
hgDAF-12 ag: H. glycines DAF-12 receptor agonists, primary screen, cell-based, luminescence, HEK293, GAL4 fusion, UAS-luciferase; HEK293 GAL4-hgDAF12 UAS-luciferase reporter, agonist luminescence; normalized to butyrate control; activation, % at 6.8 µM; 1.8% of 370,000 active;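 active means activation above a cutoff set at the mean of all screened compounds plus 3 SD, cut at about 10% in these data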
SMARCA2 act: SMARCA2 (BRM) function activators, primary screen, cell-based, luminescence, high throughput. MG213 cells, MMTV-luciferase reporter, dexamethasone, overnight. activation, % at 9.1 µM. 1% of 370,000 active. AID 652017, 2013; in the data active means activation above about 7.8%
DAX1 inh-2: DAX1 (NR0B1) inhibitors, primary screen, cell-based, HEK293, Gal4-DAX1, luciferase luminescence. 0.99% of 340,000 active. inhibition, % at 6.75 µM. Nuclear receptor subfamily 0 group B member 1 (Homo sapiens), P51843. HEK293 Gal4-DAX1 luciferase reporter. AID 504766, 2011;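 active means inhibition above the mean over all tested compounds plus 3 SD, cut at about 4.2% in these data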;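 further: inhibition shows as a rise in luminescence from relieved DAX1 repression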
Target sequence (P51843 207-470 limits assumed): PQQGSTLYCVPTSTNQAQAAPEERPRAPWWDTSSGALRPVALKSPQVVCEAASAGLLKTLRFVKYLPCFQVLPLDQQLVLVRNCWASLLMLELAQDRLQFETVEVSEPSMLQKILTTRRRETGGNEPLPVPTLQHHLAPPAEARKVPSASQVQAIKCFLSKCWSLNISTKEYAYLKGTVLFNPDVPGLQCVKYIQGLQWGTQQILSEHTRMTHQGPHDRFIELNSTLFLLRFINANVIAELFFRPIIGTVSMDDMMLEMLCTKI
ssDAF12 agonist: S. stercoralis DAF-12 nuclear receptor activators, primary screen, cell-based, luminescence, HEK293, GRIP1 co-expression, lit1-tk-luc | Nuclear hormone receptor DAF-12 (Strongyloides stercoralis) | 1% of 370,000 active | HEK293 ssDAF-12/GRIP1 lit1-tk-luc reporter; % of 3 µM dafachronic acid response | activation, % at 6.8 µM;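 active means activation above the mean over all tested compounds plus 3 SD, cut at about 0.9% in these data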
LXR ag: LXR agonists, Gal4 luciferase reporter, confirmation, counter-screen for hcDAF-12 agonist project, cell-based, luminescence, HEK293, H. contortus campaign; shares compounds with hcDAF12 agonist; HEK293 Gal4-LXR tk-luc reporter, 24 h; normalized: DMSO 0%, positive control 100%; activation, % at 6.8 µM; 3,400 tested, under 10 active;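 active means mean percent activation of the reporter above a cutoff set as the average over tested compounds plus their standard deviation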
hcDAF12 ag: H. contortus DAF-12 receptor agonists, confirmation, cell-based, luminescence, HEK293, lit1-tk-luc, triplicate; shares compounds with hcDAF12 agonist; HEK293 hcDAF-12 lit1-tk-luc reporter; % of Δ7-dafachronic acid response; activation, % at 6.8 µM; 61% of 3,400 active;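 active means mean activation across triplicate tests above the threshold derived from the earlier primary screen, cut at about 5.5% in these data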
Numbers stand for hits; . = inactive; / = not tested or not shown.

SMILES	hcDAF12 agonist	DAX1 inh-1	hgDAF-12 ag	SMARCA2 act	DAX1 inh-2	ssDAF12 agonist	LXR ag	hcDAF12 ag
Cc1ccc(S(=O)(=O)N2OC(c3ccccc3)C[C@H]2CC=C(c2ccccc2)c2ccccc2)cc1 (stereo partly specified)	.	/	.	/	/	.	/	/
COc1cc(CNc2nc3ccccc3s2)cc(OC)c1OC	.	.	.	.	.	.	/	/
O=C(C1CCCN(S(=O)(=O)c2ccccc2[N+](=O)[O-])C1)N1CCN(Cc2ccccc2)CC1 (stereo unspecified)	.	.	.	.	/	.	/	/
Cc1ccccc1CS(=O)(=O)Cc1ccc(C(=O)Nc2ccccc2C)o1	.	.	.	.	/	.	/	/
O=c1cc(CCl)[nH]c2nc3ccccc3n12	.	.	.	.	.	.	/	/
NC(=O)C1CCCN(C(=S)NCc2ccc3c(c2)OCO3)C1 (stereo unspecified)	.	.	.	.	.	.	/	/
COc1ccc(Cn2cc(CN3CC=CS3(=O)=O)nn2)cc1	.	.	.	.	/	.	/	/
Cc1ccsc1/C=N/NC(=O)c1ccccn1	10.2	.	.	.	.	.	.	.
O=C(CSc1nnc2ccccn12)c1ccc2c(c1)OCCO2	6.6	3.8	.	.	.	.	.	.
Cc1ccc(NC(=O)C2CCN(C(=O)NC3CCCCC3)CC2)c(C)c1	.	.	.	.	.	.	/	/
CCOCc1nnc(NC(=O)c2cccc(OC)c2)s1	.	.	.	.	.	.	/	/
CC/C(=N/NC(=O)c1ccc2c(c1)OCO2)c1ccccc1O	13.7	.	.	.	4.9	1.1	.	.
C[C@@H]1CCN(C2CC2)S(=O)(=O)c2ccc(N3CC[C@@H](N(C)C)C3)cc2O1	.	.	.	.	/	.	/	/
COc1ccc(CCNC(=O)c2ccc3ccccc3n2)cc1	7.2	.	11	.	.	.	.	.
O=S1(=O)c2ccc(N3CCCC3)cc2Oc2ccccc2CN1Cc1cn(Cc2ccc(F)cc2)nn1	.	.	.	.	/	.	/	/
CN1C(=O)SC(Nc2ccccc2)C1=O (stereo unspecified)	.	.	.	.	.	.	/	/
C=CCOC(=O)N[C@@H](c1cccc(OC)c1)[C@@H](C)/C=C/CC(=O)O	.	.	.	.	/	.	/	/
NNc1nc(-c2ccccc2)nc2sc3c(c12)CCCC3	7.8	.	.	.	.	.	.	19
COc1nc2c(C)cccc2cc1-c1noc(-c2ccco2)n1	6.9	.	.	.	.	.	.	.
COc1cccc2c1SCc1ccccc1C2CC(N)=O (stereo unspecified)	6.8	.	.	.	.	.	.	.
COC(=O)c1sccc1NC(=O)c1ccc(C(C)C)cc1	7.1	.	.	.	.	.	.	6.8
O=c1cc(O)nc(SCc2ccccc2)[nH]1	6.7	.	.	.	.	.	.	.
Clc1ccc(/C=N/Nc2nnc(Cl)c3ccccc23)cc1	7.0	.	.	.	.	1.6	.	8.7
Cn1c(/C(C#N)=C(\O)c2ccc(Cl)s2)nc2ccccc21	8.0	.	.	.	.	.	.	8.3
Fc1cccc(Cc2c(-c3ccco3)nc3c4ccccc4ccn23)c1	6.7	.	13	.	/	3.7	.	9.5
SMILES	hcDAF12 agonist	DAX1 inh-1	hgDAF-12 ag	SMARCA2 act	DAX1 inh-2	ssDAF12 agonist	LXR ag	hcDAF12 ag
Cc1ccc(C(=O)N/C(=C\c2ccc(-c3ccccc3[N+](=O)[O-])o2)C(=O)NCCCN2CCOCC2)cc1	7.3	.	.	.	.	.	.	.
Cc1ccc(S(=O)(=O)NC(CCCNC(=O)OCc2ccccc2)C(=O)O)cc1 (stereo unspecified)	.	.	.	.	/	.	/	/
COc1ccc(-c2nc3c4ccccc4ccn3c2Cc2ccccc2)cc1OC	11	.	.	.	/	2.8	.	9.9
COc1ccc(CN(CCN2CCOCC2)C(=O)c2cc(F)ccc2C)cc1OC	.	.	.	.	/	.	/	/
Nc1c2c(nc3cccc(Cl)c13)N(c1ccccc1)CC2	7.2	.	.	.	.	1.1	.	7.4
Clc1ccccc1-c1nc(-c2cccnc2)no1	8.1	.	.	.	.	1.3	.	8.1
O=C(Nc1ccccc1)n1cc(-c2ccccn2)c(N2CCOCC2)n1	7.2	.	.	.	.	2.2	.	.
COC(=O)c1sc(-c2ccc(C(C)(C)C)cc2)cc1NC(=O)c1ccccc1C(=O)O	6.8	.	12	.	.	1.5	.	.
Cc1ccccc1N=Nc1c(N)[nH]n(-c2ccccc2)c1=O	6.8	.	.	.	/	.	.	.
COc1ccc(Nc2nc(-c3c[nH]c4ccccc34)cs2)cc1	11	.	.	.	.	.	.	.
Cc1ccc(-n2c(Cc3cccs3)nnc2SCc2ccc(C#N)cc2)cc1	.	.	.	.	/	.	/	/
COCCCNC(=O)C1CCN(S(=O)(=O)c2ccc3[nH]c(=O)oc3c2)CC1	.	.	.	.	/	.	/	/
O=C(Nc1ccccn1)c1ccc2ccccc2c1O	8.4	.	.	.	.	1.5	.	8.7
COc1ccccc1Cc1c(-c2ccccc2)nc2c3ccccc3ccn12	6.6	.	.	.	/	1.4	.	6.0
O=C(Nc1ccccc1N1CCCCC1)c1ccc(-c2cccc(Cl)c2)o1	7.4	.	.	.	.	.	.	.
CCCN1C=CC(=C2C(=O)c3ccccc3C2=O)C=C1	.	.	.	.	.	.	/	/
c1cncc(Nc2nc(-c3cccnc3)cs2)c1	7.2	.	.	.	.	.	.	.
CCc1ccc2oc(-c3cc(N)ccc3O)nc2c1	8.3	.	.	.	.	.	.	7.7
COC(=O)c1cc2c(c3c4ccccc4n(S(=O)(=O)c4ccccc4)c13)C(=O)N(C)C2	.	.	.	.	/	.	/	/
